Records with an inconclusive call do not appear. Calls of active or inactive are those of the source. Calls come from the whole dose curve; as a rule, active = well fitted curve in the direction sought with a large enough effect; inconclusive = small, poorly fitted or top-dose-only effect, or another doubt; inactive = no such curve, though single readings can be large; an effect the other way counts as inactive or inconclusive.
Key:
CRL-7250 = normal cell line; assay: Cytotoxic Profiling of Annotated Libraries Using Quantitative High-Throughput Screening (AID 1296008); details: Five cell lines viability, CellTiter-Glo ATP luminescence, 48-72 h; max response: active compounds read low; note: nearly all actives have a fitted effect of over 60% in size; for max response: % is set by controls: 0 for no effect and ±100 for the full control effect
Method in brief: (§1)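 Cells exposed to compounds for 48 or 72 hr at 37 degrees Celsius. Viability read as ATP-coupled luminescence with CellTiter-Glo after 10 min at room temperature.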

HaCat [1] = assay: as above; details: Five cell lines viability, CellTiter-Glo ATP luminescence, 48-72 h; max response: active compounds read low
Method in brief: as §1

KB-3-1 = assay: as above; details: Five cell lines viability, CellTiter-Glo ATP luminescence, 48-72 h; max response: active compounds read low
Method in brief: as §1

NIH3T3 [2] = assay: as above; details: Five cell lines viability, CellTiter-Glo ATP luminescence, 48-72 h; max response: active compounds read low
Method in brief: as §1

HACAT [3] = assay: qHTS assay to identify novel small-molecules to repurpose for Merkel cell carcinoma treatment (AID 1296009); details: MCC and control cell lines, CellTiter-Glo viability, 72 h; at 44.8 µM (top of the series) unless noted; note: nearly all actives have a fitted effect of over 60% in size
Method in brief: (§2)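 Cells were treated for 72 hr at 37 degree celsius with compounds in 8- or 11-point dose response. Viability was read by CellTiter-Glo luminescence, normalized to no-cell (cytotoxicity) and DMSO controls.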

NIH3T3 [4] = assay: as above; details: MCC and control cell lines, CellTiter-Glo viability, 72 h; series mostly up to 44.8 µM
Method in brief: as §2

C33A = assay: Primary qHTS to identify gynecologic anti-cancer compounds using libraries of approved drugs and bioactive compounds (AID 1345084); details: Gynecologic cancer cell panel viability, ATPlite luminescence, 48 h; series mostly up to 57.5 µM; note: % is set by controls: 0 for no effect and ±100 for the full control effect; nearly all actives have a fitted effect of over 55% in size
Method in brief: (§3)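 Cells, 1,000 per well, plated 16 h, then exposed 48 h at 37 C to compounds. Viability by ATPlite luminescence after 15 min at room temperature.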

CAOV3 = assay: as above; details: Gynecologic cancer cell panel viability, ATPlite luminescence, 48 h; series mostly up to 57.5 µM
Method in brief: as §3

CASKI = assay: as above; details: Gynecologic cancer cell panel viability, ATPlite luminescence, 48 h; series mostly up to 57.5 µM
Method in brief: as §3

Es-2 = assay: as above; details: Gynecologic cancer cell panel viability, ATPlite luminescence, 48 h; series mostly up to 57.5 µM
Method in brief: as §3

HeLa = assay: as above; details: Gynecologic cancer cell panel viability, ATPlite luminescence, 48 h; series mostly up to 57.5 µM
Method in brief: as §3

Hek293T = assay: as above; details: Gynecologic cancer cell panel viability, ATPlite luminescence, 48 h, control line for the selectivity index; series mostly up to 57.5 µM
Method in brief: as §3

JEG-3 = assay: as above; details: Gynecologic cancer cell panel viability, ATPlite luminescence, 48 h; series mostly up to 57.5 µM
Method in brief: as §3

OV90 = assay: as above; details: Gynecologic cancer cell panel viability, ATPlite luminescence, 48 h; series mostly up to 57.5 µM
Method in brief: as §3

PA-1 = assay: as above; details: Gynecologic cancer cell panel viability, ATPlite luminescence, 48 h; series mostly up to 57.5 µM
Method in brief: as §3

C=C1CC[C@@H]2[C@](C)(CO)[C@H](O)CC[C@@]2(C)[C@@H]1CC(O)C1=CCOC1=O (some centres not stated)
inactive: max response (CRL-7250) -6.08% | outcome (HaCat [1]) | outcome (KB-3-1) | outcome (NIH3T3 [2]) | outcome (HACAT [3]) | Potency (NIH3T3 [4]) | Potency (C33A) | Potency (CAOV3) | Potency (CASKI) | Potency (Es-2) | Potency (HeLa) | Potency (Hek293T) | Potency (JEG-3) | Potency (OV90) | Potency (PA-1)

CN(C)N(C)C(=O)[C@@]1(Cc2ccccc2)CCCN(C(=O)[C@@H](Cc2c[nH]c3ccccc23)NC(=O)C(C)(C)N)C1
inactive: max response (CRL-7250) -26.9% | outcome (HaCat [1]) | max response (KB-3-1) 4.19% | max response (NIH3T3 [2]) -7.17% | outcome (HACAT [3]) | Potency (C33A) | Potency (CAOV3) | Potency (CASKI) | Potency (Es-2) | Potency (HeLa) | Potency (Hek293T) | Potency (JEG-3) | Potency (OV90) | Potency (PA-1)

C=C(C)C1CCC2(C(=O)O)CCC3(C)C(CCC4C5(C)C(C=O)C(O)C(C)(C)C5CCC43C)C12 (configuration not stated)
inactive: max response (CRL-7250) -7.47% | outcome (HaCat [1]) | outcome (KB-3-1) | max response (NIH3T3 [2]) 0.383% | outcome (HACAT [3]) inactive [at 17.4 µM] | Potency (C33A) | Potency (CAOV3) | Potency (CASKI) | Potency (Es-2) | Potency (HeLa) | Potency (Hek293T) | Potency (JEG-3) | Potency (OV90) | Potency (PA-1)

O=S(=O)(Cc1ccccc1)Nc1ccc(-c2ccc3c(cnn3-c3ccc(F)cc3)c2)c(C(F)(F)F)c1
inactive: max response (CRL-7250) -4.69% | outcome (HaCat [1]) | max response (KB-3-1) -15.9% | max response (NIH3T3 [2]) -4.39% | outcome (HACAT [3]) | Potency (C33A) | Potency (CAOV3) | Potency (CASKI) | Potency (Es-2) | Potency (HeLa) | Potency (Hek293T) | Potency (JEG-3) | Potency (OV90) | Potency (PA-1)

CC(=O)OC1CC(C)C2(CCC3(CC(=O)OC3O)O2)C2(C)CCCC(C)(C)C12 (configuration not stated)
inactive: outcome (CRL-7250) | outcome (HaCat [1]) | max response (KB-3-1) 0.411% | max response (NIH3T3 [2]) 0.0681% | outcome (HACAT [3]) inactive [at 17.4 µM] | Potency (C33A) | Potency (CAOV3) | Potency (CASKI) | Potency (Es-2) | Potency (HeLa) | Potency (Hek293T) | Potency (JEG-3) | Potency (OV90) | Potency (PA-1)

O=C(Nc1cc(C(F)(F)F)ccc1N1CCCCC1)c1ccncc1
inactive: max response (CRL-7250) -7.1% | outcome (HaCat [1]) | max response (KB-3-1) -6.53% | max response (NIH3T3 [2]) 1.75% | outcome (HACAT [3]) | Potency (C33A) | Potency (CAOV3) | Potency (CASKI) | Potency (Es-2) | Potency (HeLa) | Potency (Hek293T) | Potency (JEG-3) | Potency (OV90) | Potency (PA-1)

O=C(NCc1ccc(OC(F)(F)F)cc1)C1c2c(F)cccc2C(=O)N1CCc1ccccn1 (configuration not stated)
inactive: max response (CRL-7250) -3.88% | outcome (HaCat [1]) | max response (KB-3-1) 4.96% | max response (NIH3T3 [2]) -2.89% | outcome (HACAT [3]) | Potency (C33A) | Potency (CAOV3) | Potency (CASKI) | Potency (Es-2) | Potency (HeLa) | Potency (Hek293T) | Potency (JEG-3) | Potency (OV90) | Potency (PA-1)

C=C1CC2OC(=O)C(=C)C2C(O)/C=C(\C)CCC1O (configuration not stated)
inactive: max response (CRL-7250) -0.668% | outcome (HaCat [1]) | max response (KB-3-1) 5.02% | max response (NIH3T3 [2]) -10.3% | outcome (HACAT [3]) | Potency (C33A) | Potency (CAOV3) | Potency (CASKI) | Potency (Es-2) | Potency (HeLa) | Potency (Hek293T) | Potency (JEG-3) | Potency (OV90) | Potency (PA-1)

CC(C)(C)c1ccc(C(=O)Nc2cn3cc(-n4ccnc4)ccc3n2)cc1
inactive: outcome (CRL-7250) | outcome (HaCat [1]) | max response (KB-3-1) 7.42% | max response (NIH3T3 [2]) -1.43% | outcome (HACAT [3]) | Potency (C33A) | Potency (CAOV3) | Potency (CASKI) | Potency (Es-2) | Potency (HeLa) | Potency (Hek293T) | Potency (JEG-3) | Potency (OV90) | Potency (PA-1)

CN1CCN(c2ccc(-c3cccc(CN4CCOCC4)c3)cc2NC(=O)c2c[nH]c(=O)cc2C(F)(F)F)CC1
inactive: max response (CRL-7250) -6.65% | outcome (HaCat [1]) | outcome (KB-3-1) | max response (NIH3T3 [2]) -7.39% | outcome (HACAT [3]) | Potency (C33A) | Potency (CAOV3) | Potency (CASKI) | Potency (Es-2) | Potency (HeLa) | Potency (Hek293T) | Potency (JEG-3) | Potency (OV90) | Potency (PA-1)

Cc1[nH]c2ccccc2c1CCNC(=O)c1cccs1
inactive: max response (CRL-7250) -14.1% | outcome (HaCat [1]) | outcome (KB-3-1) | max response (NIH3T3 [2]) 0.258% | outcome (HACAT [3]) | Potency (C33A) | Potency (CAOV3) | Potency (CASKI) | Potency (Es-2) | Potency (HeLa) | Potency (Hek293T) | Potency (JEG-3) | Potency (OV90) | Potency (PA-1)

CC[C@H](C)/C=C(C)/C=C/C1=CC2=C(Cl)C(=O)[C@](C)(O)[C@H](OC(C)=O)[C@H]2CO1
inactive: max response (CRL-7250) -9.34% | outcome (HaCat [1]) | max response (KB-3-1) -1.44% | outcome (NIH3T3 [2]) | outcome (HACAT [3]) | Potency (NIH3T3 [4]) | Potency (C33A) | Potency (CASKI) | Potency (Es-2) | Potency (HeLa) | Potency (Hek293T) | Potency (JEG-3) | Potency (OV90) | Potency (PA-1)

CCCN(CCc1ccsc1)C1CCc2c(O)cccc2C1 (configuration not stated)
inactive: max response (CRL-7250) 4.38% | outcome (HaCat [1]) | max response (KB-3-1) 0.967% | outcome (NIH3T3 [2]) | outcome (HACAT [3]) | Potency (NIH3T3 [4]) | Potency (C33A) | Potency (CASKI) | Potency (Es-2) | Potency (HeLa) | Potency (Hek293T) | Potency (JEG-3) | Potency (OV90) | Potency (PA-1)

CCN(Cc1ccccc1)C(=O)Cn1c(=O)n(C)c2cnc(-c3ccccc3)nc21
inactive: max response (CRL-7250) -1.74% | outcome (HaCat [1]) | outcome (KB-3-1) | outcome (NIH3T3 [2]) | outcome (HACAT [3]) | Potency (NIH3T3 [4]) | Potency (C33A) | Potency (CASKI) | Potency (Es-2) | Potency (HeLa) | Potency (Hek293T) | Potency (JEG-3) | Potency (OV90) | Potency (PA-1)

— PubChem BioAssay (NCATS)
